Measurements from PubChem BioAssay (NCATS).
Inconclusive results are not listed. Unmarked numbers belong to inactive results. The source made the active and inactive calls. Calls come from the whole dose curve; as a rule, active = well fitted inhibition curve with a large enough effect in the repeat runs; inconclusive = weak or mixed curves; inactive = flat fitted curve, though single readings scatter.

These compounds were tested against Cytochrome P450 2D6 (Homo sapiens) (UniProt P10635) (assay: Cytochrome P450 family 2 subfamily D member 6 (CYP2D6) small molecule antagonists: luciferase biochemical (cell-free) qHTS assay (AID 1645840; note: nearly all actives have a fitted effect of over 55% in size)). Settings: P450-Glo CYP2D6 enzyme, luciferin luminescence, 1 h; series mostly up to 57.4 µM; activity change, negative = inhibition: at the top concentration.
Method: National Center for Advancing Translational Sciences [NCATS] Assay Overview: Cytochrome P450 (CYP) enzymes are membrane-bound hemeproteins that play a key role in metabolism of drugs and xenobiotics. Assaying the effect of chemicals on CYP isozymes is useful to minimize the adverse drug reactions and toxicities in drug development process. Chemical compounds were tested for their effect on CYP enzyme activities by using P450-Glo (TM) screening systems (Promega Corporation, Madison, WI). These systems provide a luminescent method containing proluciferin substrates and are converted to luciferin products by CYP isozymes. The luciferin products formed are detected with a luciferin detection reagent, and the amount of light produced is proportional to CYP activity. P450-Glo (TM) CYP2D6 screening system (Catalog. No. V9890) was used to detect the compounds that interfere in CYP2D6 activity.
Assay Protocol Summary: Two ul of enzyme-substrate mix was dispensed into medium binding white/solid 1536-well plates (Greiner Bio-One North America Inc., Monroe, NC) using a Flying Reagent Dispenser (FRD, Aurora Discovery, San Diego, CA). […] The assay plates were incubated at room temperature for 10 min. Then 2 ul of NADPH regeneration solution was added to each well of the assay plates using an FRD and incubated at room temperature for 1 h. The reaction was stopped by adding 4 ul of detection reagent using an FRD and after 20 min incubation at room temperature, the luminescence signal was measured using a ViewLux plate reader (Perkin Elmer, Shelton, CT). Data were expressed as relative luminescence units.
% is set by controls: 0 for no effect and ±100 for the full control effect; potency is the fitted concentration of half-maximal effect.

Cytochrome P450 2D6 (Homo sapiens), sequence (P10635 whole entry, looked up): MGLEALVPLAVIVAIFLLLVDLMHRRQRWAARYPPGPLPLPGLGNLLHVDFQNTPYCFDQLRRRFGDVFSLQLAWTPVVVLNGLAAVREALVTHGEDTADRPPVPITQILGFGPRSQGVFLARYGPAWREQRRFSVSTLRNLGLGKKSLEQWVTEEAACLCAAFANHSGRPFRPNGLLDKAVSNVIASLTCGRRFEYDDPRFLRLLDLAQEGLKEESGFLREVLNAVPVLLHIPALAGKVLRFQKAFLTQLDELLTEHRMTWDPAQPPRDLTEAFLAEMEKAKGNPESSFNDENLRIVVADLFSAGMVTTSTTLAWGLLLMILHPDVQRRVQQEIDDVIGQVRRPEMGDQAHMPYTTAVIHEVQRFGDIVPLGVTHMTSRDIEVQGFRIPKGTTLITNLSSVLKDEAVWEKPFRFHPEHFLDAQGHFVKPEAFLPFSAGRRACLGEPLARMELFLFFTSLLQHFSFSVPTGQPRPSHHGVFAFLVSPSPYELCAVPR

Row | Structure (SMILES) | Potency | activity change, negative = inhibition [%]
1 | CN(C)CC(C)(C)CNc1nn2c(-c3ccccc3)nnc2cc1C1CCC1 | 2.13 µM (active) | –
2 | COc1cccc2c(NCc3ccccc3)nc(-n3c(N)nc4ccccc43)nc12 | 1.9 µM (active) | –
3 | CCCCOc1c(C(=O)c2c(F)cc(C)cc2F)cnc2n[nH]cc12 | – | 0.959
4 | CN(C)c1nc(Cc2ccc(NC(=O)c3ccc4ccccc4c3)cc2)nc(Cl)c1CC(=O)O | – | 0.123
5 | Nc1ncnc2c1c(-c1cccc(OCc3ccccc3)c1)cn2C1CC(CN2CCCC2)C1 (stereo not given) | 12 µM (active) | –
6 | C=CC(=O)Nc1cccc(Oc2nc(Nc3ccc(N4CCN(C)CC4)cc3)ncc2Cl)c1 | 19 µM (active) | –
7 | CN1CCN(Cc2ccc(NC(=O)Nc3ccc(Oc4cc(NC(=O)C5CC5)ncn4)cc3)cc2C(F)(F)F)CC1 | 8.49 µM (active) | –
8 | CC(C)c1cnn2c(NCc3ccccc3)cc(N[C@@H](CO)[C@H](O)CO)nc12 | – | 0.484
9 | CCCNC(=O)Nc1ccc(Oc2ncnc3cc(OC)c(OC)cc23)cc1Cl | – | -1.73
10 | COc1ccc2c(c1)CC[C@@H](CN(C)CC(=O)O)[C@H]2c1ccccc1 | inactive | –
11 | CCOc1ccccc1OCCNC(C)Cc1ccc(OC)c(S(N)(=O)=O)c1 (stereo not given) | 10.7 µM (active) | –
12 | COc1cc2c(Oc3ccc(-c4cnc(Nc5ccc(F)cc5)n(C)c4=O)cc3F)ccnc2cc1OCCCN1CCOCC1 | – | -16
13 | CC(C)CC(=O)Nc1n[nH]c2c1CN(C(=O)C1CCN(C)CC1)C2(C)C | inactive | –
14 | Clc1cccc(-n2nnnc2NCc2ccccc2Oc2ccccn2)c1Cl | 5.35 µM (active) | –
15 | CNC(=O)c1ccc(N2C(=S)N(c3cnc(C#N)c(C(F)(F)F)c3)C(=O)C23CCC3)cc1F | – | -20.4
16 | COc1cc(Nc2ncc(F)c(Nc3ccc4c(n3)N(COP(=O)(O)O)C(=O)C(C)(C)O4)n2)cc(OC)c1OC | – | 2.47
17 | Nc1ncnc2c1c(-c1cnc3[nH]ccc3c1)nn2C1CCCC1 | – | -17.5
18 | c1ccc2c(CCNc3ccc(Nc4ccncc4)cc3)c[nH]c2c1 | 0.477 µM (active) | –
19 | Cn1cc(-c2ccncc2)c(-c2ccc(OCc3ccc4ccccc4n3)cc2)n1 | 7.56 µM (active) | –
20 | Nc1ccn([C@@H]2CS[C@H](CO)O2)c(=O)n1 | – | 0.787

Row | Structure (SMILES) | Potency | activity change, negative = inhibition [%]
21 | CNC(=O)c1c(F)cccc1Nc1nc(Nc2cc3c(cc2OC)CCN3C(=O)CN(C)C)nc2[nH]ccc12 | – | -8.36
22 | O=C(Cc1ccc(-c2ccc(OCCN3CCOCC3)cc2)cn1)NCc1ccccc1 | – | -1.93
23 | Cn1cncc1[C@@](N)(c1ccc(Cl)cc1)c1ccc2c(c1)c(-c1cccc(Cl)c1)cc(=O)n2C | 16.9 µM (active) | –
24 | O=C(O)Cn1nnc(-c2cc(N3CCC(Oc4cc(F)ccc4Br)CC3)no2)n1 | – | -3.76
25 | Cn1cc(-c2[nH]c3cc(NC(=O)[C@H](N)C4CCCCC4)cc4c3c2C=NNC4=O)cn1 | – | -16.1
26 | CC(=O)c1c(C)c2cnc(Nc3ccc(N4CCNCC4)cn3)nc2n(C2CCCC2)c1=O | – | -11.5
27 | O=C(O)c1ccc2c(c1)nc(Nc1cccc(Cl)c1)c1ccncc12 | – | 0.683
28 | CC[C@@H]1C(=O)N(C)c2cnc(Nc3ccc(C(=O)NC4CCC(N5CCN(CC6CC6)CC5)CC4)cc3OC)nc2N1C(C)C (stereo not given in full) | inactive | –
29 | C=CCn1c(=O)c2cnc(Nc3ccc(N4CCN(C)CC4)cc3)nc2n1-c1cccc(C(C)(C)O)n1 | – | 20
30 | Cc1ccc(NC(=O)C2(c3ccc4c(c3)OC(F)(F)O4)CC2)nc1-c1cccc(C(=O)O)c1 | – | 5.23
31 | CC(C)c1noc(N2CCC(COc3ccc(-c4ccc(S(C)(=O)=O)cc4)nc3)CC2)n1 | – | 6.83
32 | CC(=O)SC[C@@H](C)C(=O)N1CCC[C@H]1C(=O)N[C@@H](Cc1ccccc1)C(=O)O | – | 13.6
33 | COc1ccc(-c2cc3c(C)nc(N)nc3n(C3CCC(OCCO)CC3)c2=O)cn1 (stereo not given) | inactive | –
34 | Cc1ccc(C(=O)Nc2ccc(CN3CCN(C)CC3)c(C(F)(F)F)c2)cc1C#Cc1cnc2cccnn12 | 16.9 µM (active) | –
35 | CC1(C)CC(=O)c2c(C(F)(F)F)nn(-c3ccc(C(N)=O)c(NC4CCC(OC(=O)CN)CC4)c3)c2C1 (stereo not given) | 15.1 µM (active) | –
36 | O=C(Nc1cn[nH]c1-c1nc2ccc(CN3CCOCC3)cc2[nH]1)NC1CC1 | inactive | –
37 | COc1ccc(F)c(F)c1C(=O)c1cnc(NC2CCN(S(C)(=O)=O)CC2)nc1N | inactive | –
38 | COc1c(OCCCN2CCOCC2)ccc2c3n(c(=NC(=O)c4cnc(N)nc4)nc12)CCN3 | – | 5.04
39 | Nc1ccc(S(=O)(=O)Nc2ncccn2)cc1 | – | 9.84
40 | NCC(=O)Nc1ccc(-n2nc(C(F)(F)F)cc2-c2ccc3c(ccc4ccccc43)c2)cc1 | 15.1 µM (active) | –
